# Experimental data from the supplement of paper PMC8975748.
# Structures can show the parent of a compound that is named as a salt.
# Test system: Saccharomyces cerevisiae BY4741 SeMeCo community
# Test: z-score of subpopulation abundance vs DMSO median, subpopulation auxotrophic for HLU; higher = larger share of this subpopulation than in DMSO controls
# Conditions: 10 µM; 24 h; SM minimal medium; subpopulation (auxotrophy): HLU
# Description: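 Fluorescent four-plasmid SeMeCo (self-establishing metabolically cooperating S. cerevisiae BY4741 community; plasmids pH-mRuby2, pL-mWasabi, pU-eCFP, pM-TagRFP657) was grown 24 h in minimal SM medium with each Selleck FDA-approved drug at 10 µM in 384-well plates. Cells were fixed and imaged by high-content confocal microscopy. For each auxotrophic subpopulation (and the prototroph), a z-score gives the deviation from the DMSO vehicle-control population median.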
row,SMILES,z-score of subpopulation abundance
1,COc1cccc2c1C(=O)c1c(O)c3c(c(O)c1C2=O)C[C@@](O)(C(C)=O)C[C@@H]3O[C@H]1C[C@H](N)[C@H](O)[C@H](C)O1 [Daunorubicin HCl],4.11
2,CN1CCC(=C2c3ccccc3C=Cc3ccccc32)CC1 [Cyproheptadine hydrochloride],-0.31
3,CCCCOc1ccc(C(=O)CCN2CCCCC2)cc1 [Dyclonine HCl],-0.26
4,O=C1CN(/N=C/c2ccc([N+](=O)[O-])o2)C(=O)N1 [Nitrofurantoin],-0.69
5,O=C([O-])CC(O)(CC(=O)[O-])C(=O)[O-].O=C([O-])CC(O)(CC(=O)[O-])C(=O)[O-].[Bi+3].[K+].[K+].[K+].[K+].[K+] [Bismuth Subcitrate Potassium],3
6,Cc1cccc(N(C)C(=S)Oc2ccc3ccccc3c2)c1 [Tolnaftate],-0.38
7,NS(=O)(=O)Cc1noc2ccccc12 [Zonisamide],1.02
8,CCN1CCN(C(=O)N[C@@H](C(=O)N[C@@H]2C(=O)N3C(C(=O)O)=C(CSc4nnnn4C)CS[C@H]23)c2ccc(O)cc2)C(=O)C1=O [Cefoperazone],-0.34
9,COc1cc(/C=C/C(=O)N2CCN(CC(=O)N3CCCC3)CC2)cc(OC)c1OC [Cinepazide maleate],0.11
10,CN[C@H]1CC[C@@H](c2ccc(Cl)c(Cl)c2)c2ccccc21 [Sertraline HCl],-0.32
11,CCCCCCCCCCCCCCCC[N+](C)(C)C [Cetrimonium Bromide (CTAB)],19.1
12,CC1(C)S[C@@H]2[C@H](NC(=O)COc3ccccc3)C(=O)N2[C@H]1C(=O)O [Penicillin V potassium salt],-0.94
13,CC(=O)[C@H]1CC[C@H]2[C@@H]3CC=C4C[C@@H](O)CC[C@]4(C)[C@H]3CC[C@]12C [Pregnenolone],-0.1
14,CCCCCOc1ccc(-c2cc(-c3ccc(C(=O)N[C@H]4C[C@@H](O)[C@@H](O)NC(=O)[C@@H]5[C@@H](O)[C@@H](C)CN5C(=O)[C@H]([C@H](O)CC(N)=O)NC(=O)[C@H]([C@H](O)[C@@H](O)c5ccc(O)c(OS(=O)(=O)O)c5)NC(=O)[C@@H]5C[C@@H](O)CN5C(=O)[C@H]([C@@H](C)O)NC4=O)cc3)no2)cc1 [Micafungin Sodium],12
15,CCCOc1ccc2c(c1)CC[C@@H]1[C@@H]2CC[C@]2(C)[C@@H](OC)CC[C@@H]12 [Promestriene],0.6
16,Cc1cnc(NC(=O)C2=C(O)c3ccccc3S(=O)(=O)N2C)s1 [Meloxicam],-1.26
17,CC[C@H]1OC(=O)[C@H](C)[C@@H](O[C@H]2C[C@@](C)(OC)[C@@H](O)[C@H](C)O2)[C@H](C)[C@@H](O[C@@H]2O[C@H](C)C[C@H](N(C)C)[C@H]2O)[C@](C)(O)C[C@@H](C)C(=O)[C@H](C)[C@H]2OC(=O)O[C@@]21C [Erythromycin Cyclocarbonate],0.3
18,O=C1C(=O)c2ccccc2C(O)=C1C1CCC(c2ccc(Cl)cc2)CC1 (stereo not given) [Atovaquone],1.94
19,CO/N=C(\C(=O)N[C@@H]1C(=O)N2C(C(=O)OC(C)OC(C)=O)=C(COC(N)=O)CS[C@H]12)c1ccco1 (stereo not given in full) [Cefuroxime axetil],-0.22
20,COc1ccc2cc([C@H](C)C(=O)O)ccc2c1 [Naproxen],-0.86

row,SMILES,z-score of subpopulation abundance
1,C[C@@H]1CC(=O)NN=C1c1ccc(NN=C(C#N)C#N)cc1 [Levosimendan],-0.67
2,CCN1CC(CCN2CCOCC2)C(c2ccccc2)(c2ccccc2)C1=O (stereo not given) [Doxapram HCl],-0.53
3,COc1ccccc1OCC(O)CN1CCN(CC(=O)Nc2c(C)cccc2C)CC1 (stereo not given) [Ranolazine 2HCl],-0.68
4,O=C(O)c1cccnc1Nc1cccc(C(F)(F)F)c1 [Niflumic acid],-0.64
5,CCC(=O)c1c(O)cc(O)cc1O [Flopropione],-0.08
6,O=C(O)C1=C(CSc2nnnn2CS(=O)(=O)O)CS[C@@H]2[C@H](NC(=O)[C@H](O)c3ccccc3)C(=O)N12 [Cefonicid sodium],0.39
7,COc1cccc(CCc2ccccc2OCC(CN(C)C)OC(=O)CCC(=O)O)c1 (stereo not given) [Sarpogrelate hydrochloride],-0.99
8,COc1ccc(CC2c3cc(OC)c(OC)cc3CC[N+]2(C)CCC(=O)OCCCCCOC(=O)CC[N+]2(C)CCc3cc(OC)c(OC)cc3C2Cc2ccc(OC)c(OC)c2)cc1OC (stereo not given) [Atracurium Besylate],0.55
9,COc1c(N2C[C@@H]3CCCN[C@@H]3C2)c(F)cc2c(=O)c(C(=O)O)cn(C3CC3)c12 [Moxifloxacin HCl],-0.07
10,CN(C)CCCN1c2ccccc2Sc2ccccc21 [Promazine hydrochloride],0.06
11,C#C[C@]1(O)CC[C@H]2[C@@H]3CCc4cc(O)ccc4[C@H]3CC[C@@]21C [Ethinyl Estradiol],-0.36
12,Nc1ccc(S(=O)(=O)c2ccc(N)cc2)cc1 [Dapson],0.22
13,CCOC(=O)C1=C(COCCN)NC(C)=C(C(=O)OC)C1c1ccccc1Cl (stereo not given) [Amlodipine Besylate],-3.58
14,Cc1cccc(C)c1NC(=O)C1CCCCN1C (stereo not given) [Mepivacaine],0.12
15,O=[N+]([O-])c1ccc(O)c2ncccc12 [Nitroxoline],24.8
16,CO/N=C(\C(=O)N[C@@H]1C(=O)N2C(C(=O)O)=C(COC(N)=O)CS[C@H]12)c1ccco1 [Cefuroxime sodium],-1.34
17,CCOc1cc(N)c(Cl)cc1C(=O)NCC1CN(Cc2ccc(F)cc2)CCO1 (stereo not given) [Mosapride],-0.42
18,CC[C@@]1(O)C(=O)OCc2c1cc1n(c2=O)Cc2cc3c(CN(C)C)c(O)ccc3nc2-1 [Topotecan HCl],-0.87
19,CCN(CC)C(=O)N1CCN(C)CC1 [Diethylcarbamazine citrate],-0.06
20,CC[C@H]1OC(=O)C[C@@H](O)[C@H](C)[C@@H](O[C@@H]2O[C@H](C)[C@@H](O[C@H]3C[C@@](C)(O)[C@@H](O)[C@H](C)O3)[C@H](N(C)C)[C@H]2O)[C@@H](CC=O)C[C@@H](C)C(=O)/C=C/C(C)=C/[C@@H]1CO[C@@H]1O[C@H](C)[C@@H](O)[C@@H](OC)[C@H]1OC [Tylosin],0.34
